Laboratory results: PubChem BioAssay AID1276 (Columbia University Molecular Screening Center, 2008)
About 2,000 (1.1%) of roughly 190,000 compounds were called active.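 The calls were made as follows: active = activation above a set limit, based on mean plus 3 SD of controls (cut at about 140% in these data); inconclusive = one replicate above the limit, the other below; inactive = the rest.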 The sample as a whole holds a higher share of actives than the screen did.

Assay: activators of APP 5'UTR luciferase reporter, primary screen, SH-SY5Y cells (AID 1276)
Conditions: SH-SY5Y APP 5'UTR luciferase reporter, luminescence; at 2 µM; stronger effect = higher value; zero percent = DMSO vehicle wells

activation, inactive:
C=CCn1c(CCNC(=O)c2cccs2)n[nH]c1=S -1.77%
COc1ccc(C(=O)CSc2nnc(-c3ccco3)o2)cc1 22.7%
CCn1c(SCc2cc(=O)n3ccsc3n2)nc2ccccc21 -4.54%
COc1cccc(/C(C)=N/Nc2ncc(Cl)cc2Cl)c1 24.9%
COc1ccc(C(=O)/C=C/Nc2ccccn2)cc1 134%
O=C(CN1CCN(c2ccc(O)cc2)CC1)Nc1cc(S(=O)(=O)N2CCOCC2)ccc1Cl 2.42%
CC(=O)Nc1ccc(S(=O)(=O)N2CCN(c3ccc([N+](=O)[O-])c(NCCN4CCOCC4)c3)CC2)cc1 -6.4%
CCN(CC)c1ccc2c(Nc3ccccc3)c(C=O)c(=O)oc2c1 -11.3%
O=C(O)c1ccc(NC(=O)c2cn(-c3ccccc3)nc2-c2ccc(Cl)cc2)cc1 8.51%
O=C(NNC(=S)NCCCN1CCOCC1)c1ccncc1 1.62%
COc1ccc(Br)cc1C(=O)NC(=S)Nc1cc(-c2nc3ccccc3[nH]2)ccc1C 21.4%
Cc1cc(Cl)ccc1OCc1nc(-c2ccncc2)no1 95.7%
COc1nc(N(C)C)nc(N2CC(=O)N(CCNS(=O)(=O)c3ccc(C)cc3)C2=N)n1 -1.55%
CCN(CC(=O)Nc1ccc(Cl)c(S(=O)(=O)N(C)C)c1)Cc1nc2ccccc2c(=O)[nH]1 -2.77%
COc1ccccc1/C=N\Nc1cc(C)nc(-n2nc(C)cc2C)n1 -3.23%
COc1ccc(C(=S)Nc2ccccc2)cc1 68.3%
O=[N+]([O-])c1ccccc1N/N=C1\CCc2ccccc21 120%
S=C(NCc1ccco1)Nc1ccc2c(c1)OCCO2 18.6%
O=C(O)c1cccc(N2C(=O)Nc3ccccc3N2O)c1 27.8%
O=C(NNS(=O)(=O)c1ccc(F)cc1)c1cnccn1 3.72%
CC(C)C(=O)OCC(=O)Nc1ccc2c(c1)CCC2 5.67%
Cc1coc(C)c1C(=O)CC1(O)C(=O)N(C)c2ccc(Cl)cc21 (centres undefined) 12.3%
NC(=O)COC(=O)/C=C/c1ccc2ccccc2n1 2.32%
c1ccc(C2=Nc3cccc4cccc(c34)N2)cc1 -8.18%
CCCCCN(C(=O)NC(=O)Nc1cccc(C)c1C)S(C)(=O)=O 12.9%
COc1ccc(-n2ncc3c(N4CCCc5ccccc54)ncnc32)cc1 48.9%
O=C(COc1ccc(S(=O)(=O)N2CCCCC2)cc1)NCc1ccccn1 2.08%
O=C(O)c1ccc2c(c1)C(=O)N(c1ccc(/C=C/C(=O)c3ccccc3)cc1)C2=O 19.3%
O=C(COC(=O)c1ccccc1F)Nc1cc(S(=O)(=O)N2CCOCC2)ccc1N1CCCC1 6.91%
c1ccc(Nc2nc(N3CCOCC3)c3ccccc3n2)cc1 7.27%
COc1ccc(C2CC(c3ccccc3)=NN2C(=O)COC(=O)COc2ccccc2)cc1 (centres undefined) 0.61%
CCOC(=O)c1sc(NC(=O)c2ccncc2)nc1C 7.58%
Cc1cc(C)c2nc(NC(=O)c3ccc4c(c3)OCO4)sc2c1 -8.57%
COC(=O)c1nc2ccccc2s1 -8.64%
Cc1cc(C)nc(N/N=C/c2c(C)oc3ccccc23)n1 22.1%
O=C(Cc1ccccc1)NNC(=O)C1CCN(c2ncccn2)CC1 18.4%
O=C(CSc1ccccc1)Nc1ccc(NC(=O)c2ccco2)cc1 6.16%
O=C(COC(=O)[C@H](Cc1ccccc1)NC(=O)c1cccs1)Nc1cc(F)ccc1F 12.5%
COc1cccc(-n2c(=S)[nH]c3c(oc4ccccc43)c2=O)c1 23%
O=C(Nc1ccc(N2CCOCC2)cc1)c1ccc(-c2ccccc2[N+](=O)[O-])o1 17.6%
COC(=O)c1sc(NC(=O)c2csc3c2CCCC3)nc1C 95.3%
CC(NCc1nc2ccccc2n1C)C12CC3CC(CC(C3)C1)C2 (centres undefined) 9.64%
CC(=O)NC(CC(=O)O)c1ccc(F)cc1 (centres undefined) 5.81%
COc1ccc(OC)c(Nc2nc(-c3ccc(O)c(O)c3)cs2)c1 -40.2%
CC(C)(C)NC(=O)CN(C(=O)c1ccc(Cl)nc1)c1cccc2ccccc12 -19.3%
O=C(Nc1nc(-c2cccnc2)cs1)c1ccccc1F 61.5%
CCOC(=O)CN/C=C(\C#N)c1ccc(F)cc1 29.2%
O=C(Nc1ccn(Cc2ccccc2)n1)c1n[nH]c([N+](=O)[O-])c1Cl 129%
Cc1ccc(-c2cn3cc([N+](=O)[O-])ccc3n2)cc1 120%
Cc1ccc(NC(=O)CCC(=O)N/N=C/c2ccco2)c(C)c1 8.01%
COC(=O)CSc1nc(C)c2ccc(OC)cc2n1 0.88%
O=C1CCCc2c1nc(-c1cccc(Cl)c1)n2O -94.3%
CCN1CCC(=NNC(=O)c2ccc(C)c([N+](=O)[O-])c2)CC1 -0.15%
O=C1CC(c2ccccc2)=NN1c1ccc([N+](=O)[O-])cc1 -12.9%
OCC1(CCOc2ccccc2)CCN(Cc2cn[nH]c2-c2ccccc2)CC1 7.79%
Cc1[nH]c2c(C(=O)N3CCCC(CCC(=O)NCc4ccccc4F)C3)cccc2c1C (centres undefined) 17.2%
CCOCCCN(C(=O)Cn1nnc(-c2ccc(OC)c(OC)c2)n1)C(CC)C(=O)NC1CCCC1 (centres undefined) 7.01%
Cc1ccnc(NC(=O)c2ccoc2C)c1 33.5%
CCCCc1nnc(NC(=O)CSc2nc(N)cc(=O)[nH]2)s1 -0.9%
Cc1cccc(C)c1Nc1nnc(SCC(=O)Nc2sccc2C#N)s1 -9.91%
CCOC(=O)c1cc2c(=O)[nH]c(C(Cl)(Cl)Cl)nc2o1 5.69%
Clc1ncn(CCOc2ccccc2)c1Cl -15.2%
Cc1ccc(C(=O)OC(C)CN2CCOCC2)cc1 (centres undefined) -15.7%
O=C(c1cccc(S(=O)(=O)N2CCCC2)c1)N(Cc1ccco1)C1CCS(=O)(=O)C1 (centres undefined) 11.1%
COc1ccc(-n2nnnc2SCC(=O)Nc2ccccc2)cc1 6.08%
COc1ccc(-n2c(C)cc(C(=O)CSc3nnc(-c4cccs4)o3)c2C)cc1 -0.59%
Cn1cnnc1SCC(=O)Nc1ccc(N2CCOCC2)cc1 5.51%
COCCSc1nnc(NC(=O)c2cc(OC)c(OC)cc2[N+](=O)[O-])s1 5.07%
COc1ccc(-c2csc(Nc3ccc(O)cc3)n2)cc1 120%
COc1ccc(-c2nn3c(-c4ccccc4)nnc3s2)cc1OC 12.1%
Oc1ccc(-c2csc(Nc3cccnc3)n2)cc1 17.7%
CCOC(=O)c1ccccc1NC(=O)CSc1nc2ccccc2c(=O)[nH]1 -2.72%
O=C(O)Cc1sc(-c2ccccc2)nc1-c1cccs1 2.54%
C/C(=N\Nc1ncc(Cl)cc1Cl)c1ccc(S(=O)(=O)NCc2ccco2)cc1 100%
O=C(/C=C\c1cn(-c2ccccc2)nc1-c1cccs1)N1CCOCC1 -5.12%
Cc1ccc(-c2nc3ccccc3[nH]2)cc1NC(=O)c1sc2ccccc2c1Cl -3.21%
O=[N+]([O-])c1cc(Br)c(O)c(/C=N/Nc2nc3ccccc3s2)c1 12.5%
Cc1cccc(C(=O)N2CCCN(C(=O)c3cccc(C)c3)CC2)c1 2.21%

activation, active:
COc1ccc(-n2ncc3c(N4CCc5ccccc54)ncnc32)cc1 204%
CCOc1cccc(/C=C/c2ccc3ccccc3n2)c1OC(C)=O 216%
O=C(Nc1nc2ccccc2s1)c1ccc2c(c1)OCO2 183%
CCC(=O)NC(=Nc1nc2ccccc2s1)NC(=O)CC 147%
Cc1ccc2nc(-c3ccc(NC(=O)CN(C)S(=O)(=O)c4ccccc4)cc3)sc2c1 190%
Fc1ccc2nc(Nc3nc4c(s3)CCCC4)sc2c1 143%
O=C(Nc1ccc(NC(=O)c2cccs2)cn1)c1ccco1 148%
CCCOc1ccc(C(=O)NCCc2ccccc2)cc1 156%
NC(=O)Cc1ccc2sc(-c3ccccc3)nc2c1 140%
O=C(CSc1nc2ccccc2[nH]1)c1cccs1 162%
O=C(Nc1cccc(O)c1)c1ccc(C(=O)c2ccccc2)o1 155%
Cc1ccc(NC(=O)c2csc3c2CCCC3)cc1 232%
Clc1ccc2nc(CSc3ccccc3)cn2c1 216%
CC(C)c1ccc(NC(=O)NC2CCCCC2)cc1 139%
Cc1csc(SCC(=O)Nc2sccc2C#N)n1 192%
Cc1ccccc1Nc1nc(N)nc(CSc2ccccc2)n1 159%
COc1ccc(-c2csc(Nc3ccccn3)n2)cc1 205%
C/C(=N\Nc1ncc(Cl)cc1Cl)c1cccs1 154%
Cc1cc(O)c(NC(=O)c2ccc(C)c([N+](=O)[O-])c2)cc1C 142%
CCc1ccc2oc(-c3ccc(N)cc3)nc2c1 141%
Brc1ccc(C2CC(c3ccccc3)=Nc3ccccc3N2)cc1 (centres undefined) 176%
